Results filed as inconclusive are left out. Activity calls are given as the source filed them. Calls come from the whole dose curve; as a rule, active = well fitted curve in either direction with a large enough effect (not every such curve was filed as active); inconclusive = small, poorly fitted or top-dose-only effect, or another doubt; inactive = flat fitted curve, though single readings scatter.
Molecular target: Mitogen-activated protein kinase 10 (Mus musculus) (UniProt Q61831)
Assay: JNK3 AlphaScreen Assay (AID 530);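 note: kinase came from lysate of stimulated human HepG2 cells; signal reports phosphorylation of biotinylated GST-cJun 1-79 at Ser73 with 10 µM ATP; series mostly up to about 57 µM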
How it was run: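 Compound titrations were preincubated 15 minutes at room temperature with substrate, antibody and pre-activated JNK3-containing HepG2 lysate. Reactions were started with 10 uM ATP and stopped with EDTA-containing bead buffer for AlphaScreen detection.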

SMILES: COCCNC(=O)C1(C)C=CC2(CCCCC2)N1C(=O)c1ccccc1 (stereo not drawn)
- outcome: inactive

SMILES: Cc1cc(C(=O)N[C@@H](c2ccccc2)[C@]2(C)C[C@H]2[C@@H](C)C(=O)Nc2ccc3ccccc3c2)no1
- outcome: inactive

SMILES: COC(=O)[C@@]1(Cc2ccccc2)[C@H]2c3cc(C(=O)N4CCCC4)n(CCO)c3C[C@H]2CN1C(=O)c1ccccc1
- outcome: inactive
